We go through 49 compounds from PubChem BioAssay AID2685 (National Center for Advancing Translational Sciences (NCATS), 2010).

Several values for one entry are separate records, joined by “and”; a condition that tells them apart may be missing. Equal values may be shown once. Out of some 320,000 compounds screened, about 2,100 (0.66%) were called active. Inconclusive results (about 53%) are left out. Calls follow the shape of the dose curve; as a rule, active = well fitted inhibition curve with a large enough effect in the signal ratio, with a control signal flat (not every such curve was filed as active); inconclusive = small, poorly fitted or top-dose-only effect, or effect the other way, or a change in a side signal; inactive = flat fitted curve, though single readings scatter; the % refers to the signal ratio. Shown is part of a subset that was picked to be rich in actives.
Potency is read from the fitted curve at half-maximal effect.

The experiment is described as follows: qHTS Assay for Lipid Storage Modulators in Drosophila S3 Cells.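 As to cell number change: cells counted by Cell Tracker Red CMTPX staining in the red channel.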 As to lipid storage change, negative = inhibition: % is scaled to controls: 0 for no effect and ±100 for the full control effect. Particulars: BODIPY lipid droplet fluorescence, 18-24 h, cells fed with added oleic acid; cell number change: measured here: cell count max response; series mostly up to 46.1 µM; lipid storage change, negative = inhibition: at the top concentration. Summed up: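 Drosophila S3 cells loaded with oleic acid (400 uM, as added) and compounds at several concentrations; lipid droplets imaged by 488-nm laser-scanning cytometry, 500–530 nm intensity and object ratio to cell channel. Percent activity normalized to 20 uM Triacsin C.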
Turning to `Cc1cc(C)n2nc(C(=O)Nc3cccc(S(=O)(=O)N(C)c4ccccc4)c3)nc2n1`, the Potency was 11.6 µM (active) and the cell number change was -15.3%.

`O=C(CC(=O)Nc1ccccn1)Nc1ccccn1`: the “lipid storage change, negative = inhibition” value is 6.74% (inactive) and the cell number change was 4.61%.

`CN(C)C(=O)c1nc2ccc(Cl)cn2c1CNCc1ccccc1OC(F)(F)F`: the “lipid storage change, negative = inhibition” value was 4.92% (inactive) and the cell number change is -4.39%.

Regarding `Cc1ccc(C(=O)N2CCN(c3ccc(NC(=O)c4ccc5c(c4)OCCO5)cc3)CC2)cc1`, the compound was called inactive.

On to `CCOC(=O)N1CCN(C(=O)/C=C/c2c(C)nn(-c3ccc(F)cc3)c2Cl)CC1`, for which the “lipid storage change, negative = inhibition” value is -7.33% (inactive) and the cell number change worked out at -7.81%.

In the case of `CCOC(=O)c1sc(NC(=O)c2ccccc2C(=O)O)c(C(=O)OCC)c1C`, the “lipid storage change, negative = inhibition” value was 9% (inactive) and the cell number change is -2.04%.

Regarding `NCc1cc2c3c(c1)CCCN3CCC2`, the “lipid storage change, negative = inhibition” value was 0.546% (inactive).

`COC(=O)c1ccc(S(=O)(=O)N2CCCN(Cc3cccc(Br)c3F)CC2)n1C`: the “lipid storage change, negative = inhibition” value is 25.4% (inactive).

Turning to `CN(C)c1ccc(/C=C/C(=O)c2ccc3c(c2)OCCO3)cc1[N+](=O)[O-]`, the “lipid storage change, negative = inhibition” value was 13.5% (inactive) and the cell number change was determined as 33.3%.

With `COc1ccc(C(=O)N2CCCCC2)cc1S(=O)(=O)Nc1cccc(C(=O)O)c1`, the compound was called inactive and the cell number change is 0.28%.

As to `CCOc1ccc(N2C(=O)C3ON(c4ccccc4)C(c4ccco4)C3C2=O)cc1` (centres undefined), the “lipid storage change, negative = inhibition” value is -14.5% (inactive) and the cell number change was -16.3%.

In the case of `Cc1ccsc1/C=N/N=C/c1sccc1C`, the Potency is 18.4 µM (active) and the cell number change was -16.1%.

As to `Cc1ccc(C(=O)N2CCN(c3ccccc3)CC2)cc1S(=O)(=O)N1CCOCC1`, the “lipid storage change, negative = inhibition” value is 0.336% (inactive) and the cell number change stood at 22%.

Regarding `CC1CCN(C(=O)c2[nH]cnc2C(=O)N[C@@H](CCCCNC(=O)OC(C)(C)C)C(=O)OC(C)(C)C)CC1`, the “lipid storage change, negative = inhibition” value was -1.71% (inactive) and the cell number change is -11.2%.

`CC(C)[C@H](NC(=O)C1(c2ccccc2)CCN(C(=O)OC(C)(C)C)CC1)C(=O)O`: the “lipid storage change, negative = inhibition” value was -1.69% (inactive) and the cell number change turned out to be 0.279%.

For the compound `Cc1ccc(S(=O)(=O)N2CCCCC2)cc1C(=O)N1CCN(c2ccccn2)CC1`, the “lipid storage change, negative = inhibition” value was 7.29% (inactive).

With `Cc1cc(C)cc(-n2c(N)c(C(=O)Nc3c(C)n(C)n(-c4ccccc4)c3=O)c3nc4ccccc4nc32)c1`, the “lipid storage change, negative = inhibition” value was -7.93% (inactive) and the cell number change is 0.326%.

As to `COc1ccc(Cl)cc1NC(=O)C1CCCN(S(=O)(=O)c2cccc3nonc23)C1` (centres undefined), the “lipid storage change, negative = inhibition” value was 6.59% (inactive) and the cell number change was determined as 8.35%.

With `Cc1ccc(-c2nnn(CC(=O)N3C(C)CCCC3C)n2)cc1` (centres undefined), the Potency was 10.3 µM (active) and the cell number change was -11%.

Consider `COc1ccc(N2C(=O)C3CCCN3C2c2cccs2)cc1` (centres undefined), for which the Potency was 8.2 µM (active).

Regarding `CCN(CC)c1ccc(/C=N/N2CC(=O)NC2=S)cc1`, the Potency was 0.291 µM (active) and the cell number change is -17.5%.

Regarding `COc1ccc(CCNC(=O)c2cc3c(=O)n4ccccc4nc3n(Cc3ccco3)c2=N)cc1OC`, the call was inactive and the cell number change amounted to -20.4%.

Consider `CC(C)(C)C1CCC2(CC1)SCC(=O)N2c1ccccc1` (centres undefined), for which the “lipid storage change, negative = inhibition” value is 9.11% (inactive) and the cell number change was -2.85%.

`CCOC(=O)C1(Cc2cccc(Cl)c2)CCCN(C(=O)c2cc(C)n(C)n2)C1` (centres undefined): the “lipid storage change, negative = inhibition” value was -16% (inactive) and the cell number change was 17.5%.

Regarding `COc1ccc(NC(=S)Nc2ccccc2)cc1`, the Potency entry is “inactive”; the cell number change was 1.43% and -1.32%.

In the case of `O=C(O)CSc1nnc(-c2cccnc2)n1Cc1ccccc1`, the “lipid storage change, negative = inhibition” value was 7.76% (inactive) and the cell number change was 0.309%.

Take `COc1ccc(NC(=O)C2CCN(S(C)(=O)=O)CC2)cc1OC`: the “lipid storage change, negative = inhibition” value is 16.9% (inactive) and the cell number change turned out to be 11.1%.

As to `Cc1ccc(-n2c(C)cc(C(=O)COc3c(CO)cc(F)cc3CO)c2C)cc1C`, the Potency was 8.2 µM (active) and the cell number change is 4.17%.

For the compound `COCCCNC(=O)c1cc(OC)c(OC)c(OC)c1`, the Potency was 16.4 µM (active) and the cell number change was -1.92%.

Consider `CCc1nnc(NC(=O)Cc2ccc(OC)c(OC)c2)s1`, for which the “lipid storage change, negative = inhibition” value was -9.59% (inactive) and the cell number change was found to be 9.15%.

For the compound `CN(C(=O)c1ccc(S(=O)(=O)N2CCCC2)cc1)C1CCCCC1`, the “lipid storage change, negative = inhibition” value is 0.283% (inactive) and the cell number change stood at -9.06%.

Consider `O=C(NC1CC1)C1=C[C@H](c2ccc3c(c2)OCO3)C[C@H](OCc2ccc(CO)cc2)O1`, for which the “lipid storage change, negative = inhibition” value was 9.56% (inactive) and the cell number change is 3.05%.

As to `CCN=C1SC(CC(=O)NC(C)c2ccccc2)C(=O)N1CC` (centres undefined), the “lipid storage change, negative = inhibition” value was -3.35% (inactive) and the cell number change was 8.53%.

Take `COc1ccc(N=C2CCS(=O)(=O)c3sccc32)cc1`: the “lipid storage change, negative = inhibition” value is 18.8% (inactive).

On to `Cc1ccc(S(=O)(=O)N2CCC(C(=O)Nc3ccccc3N3CCCC3)CC2)cc1`, for which the outcome was inactive.

With `Cc1ccc(-n2c(C)cc(C(=O)COC(=O)c3ccc[nH]c3=O)c2C)cc1C`, the “lipid storage change, negative = inhibition” value was 1.49% (inactive) and the cell number change was -2.22%.

`C=CCNc1nc2c(c(=O)[nH]c(=O)n2C)n1CC(O)COc1ccc2ccccc2c1` (centres undefined): the “lipid storage change, negative = inhibition” value is 9.91% (inactive) and the cell number change is -2.59%.

Regarding `O=C(CSc1nc2ccccc2c(=O)[nH]1)Nc1ccc(S(=O)(=O)N2CCCC2)cc1`, the “lipid storage change, negative = inhibition” value is 27.6% (inactive) and the cell number change was -0.593%.

Take `COC(=O)c1ccc(COc2ccc(C=O)cc2)o1`: the outcome was inactive and the cell number change is -4.2%.

On to `COc1ccc(N2C(=O)C3CCCN3C2=O)cc1` (centres undefined), for which the Potency is 18.4 µM (active) and the cell number change stood at 13.7%.

In the case of `COc1ccc(CC(=O)Nc2cccc(S(=O)(=O)N3CCOCC3)c2)cc1OC`, the Potency was 23.1 µM (active) and the cell number change was determined as -21.4%.

As for `O=[N+]([O-])c1ccc(Oc2ccc(/C=N/O)cc2)nc1`, the “lipid storage change, negative = inhibition” value is 19.2% (inactive) and the cell number change came out at -1.55%.

For `COc1ccc(CNC(=O)CCn2c(=O)c3cccn3c3ccc(F)cc32)cc1`, the Potency was 5.8 µM (active) and the cell number change was -3.83%.

Regarding `O=C(Cc1c(Cl)cccc1Cl)Nc1ccc(S(=O)(=O)Nc2ncccn2)cc1`, the “lipid storage change, negative = inhibition” value was -17.5% (inactive) and the cell number change came to 17.5%.

As to `CC(=O)Nc1ccc(S(=O)(=O)Nc2c(NC3CCCCC3)c3ccccc3oc2=O)cc1`, the result was inactive and the cell number change turned out to be -18%.

As for `COc1ccc2c(c1)cc(C(=O)N[C@@H](Cc1ccccc1)C(=O)O)n2C`, the compound was classed as inactive.

Take `CCCNc1nc(N)nc(-c2cc(Cl)ccc2OC)n1`: the “lipid storage change, negative = inhibition” value was 5.2% (inactive) and the cell number change was found to be 5.2%.

Turning to `COc1ccccc1NC(=O)C(C)OC(=O)CCCN=C1NS(=O)(=O)c2ccccc21` (centres undefined), the compound was classed as inactive.

As for `Cc1cc(C(=O)NC2CCCc3c2cnn3-c2cccc(C)c2C)n(C)n1` (centres undefined), the Potency is 0.92 µM (active) and the cell number change is 5.94%.
